Screening results deposited in PubChem BioAssay by National Center for Advancing Translational Sciences (NCATS).
SMN2 splice enh: qHTS Assay for Enhancers of SMN2 Splice Variant Expression; HEK293 SMN2-luciferase splicing reporter, luminescence, 30-36 h; Potency, µM (series often up to 46.1 µM), for the others: top-dose activity change, positive = activation, usual class: activators; actives 2.8% (n = 210,000); AID 1458, 2008; note: % of control where 0% means no effect; nearly all actives have a fitted effect of over 55% in size
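HEK293 cells carry an SMN2 […]–luciferase reporter in which exon 7 inclusion puts luciferase in frame. Cells were plated 10-12 h before compound addition, then incubated 30-36 h at 37C. ONE-Glo luminescence was read; sodium butyrate at 4.5 mM final served as control.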
NPC1 promoter act: qHTS Assay for NPC1 Promoter Activators. Potency, µM (highest dose often 9.22 µM), for the others: at the top dose activation, actives largely listed as activators. AID 485313, 2010. Huh7 NPC1 promoter luciferase reporter, 24 h. actives 2.4% (n = 320,000); note: % of control where 0% means no effect; nearly all actives have a fitted effect of over 60% in size
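Readout is luciferase luminescence, reflecting NPC1 promoter activation in stably transfected Huh7 cells after 24 h compound exposure at 37 °C in reduced-serum medium with 10% FBS.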
FLuc modulator: qHTS profiling assay for firefly luciferase inhibitor/activator using purifed enzyme and Km concentrations of substrates (counterscreen for miR-21 project); AID 588342, 2011; purified FLuc, Km substrates, luminescence inhibition; actives 6.9% (n = 360,000); Luciferin 4-monooxygenase (Photinus pyralis), P08659; Potency, µM (highest dose often 57.5 µM), for inactives: top-dose activity change, negative = inhibition, usual class: inhibitors;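 note: plate controls were vehicle for no effect and reference inhibitor for full effect; nearly all actives have a fitted effect of over 55% in size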
Target sequence (P08659 whole entry, looked up): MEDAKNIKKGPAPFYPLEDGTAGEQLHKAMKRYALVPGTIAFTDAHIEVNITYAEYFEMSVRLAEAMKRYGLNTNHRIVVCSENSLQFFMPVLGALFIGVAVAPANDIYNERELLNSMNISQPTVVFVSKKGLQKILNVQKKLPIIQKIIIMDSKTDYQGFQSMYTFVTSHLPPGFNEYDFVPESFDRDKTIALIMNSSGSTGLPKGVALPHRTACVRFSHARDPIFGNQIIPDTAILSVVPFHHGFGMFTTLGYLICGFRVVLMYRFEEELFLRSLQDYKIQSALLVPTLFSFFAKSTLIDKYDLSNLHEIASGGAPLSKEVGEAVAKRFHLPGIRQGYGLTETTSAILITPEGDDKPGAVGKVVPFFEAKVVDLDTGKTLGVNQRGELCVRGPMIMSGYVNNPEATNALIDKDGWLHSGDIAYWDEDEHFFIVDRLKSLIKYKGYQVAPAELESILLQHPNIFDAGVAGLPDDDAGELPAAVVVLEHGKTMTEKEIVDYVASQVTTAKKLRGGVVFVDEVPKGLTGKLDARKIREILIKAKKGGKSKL
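Biochemical qHTS of compounds, final roughly 60 µM downward over six points, against 10 nM purified firefly luciferase using Km concentrations of substrates (10 uM D-luciferin, 10 uM ATP) in Tris acetate pH 7.5 buffer; luminescence output.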
ELG1 genotoxic: qHTS screen for small molecules that induce genotoxicity in human embryonic kidney (HEK293T) cells expressing luciferase-tagged ELG1; HEK293T ELG1-luciferase reporter, luminescence, 16 h; Potency, µM (doses to about 46 µM), inactives show at the highest dose activity change, positive = activation, usual class: activators; actives 1.3% (n = 330,000); note: % of control where 0% means no effect; nearly all actives have a fitted effect of over 60% in size
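ELG1-luciferase HEK293T cells, 2,000/well; compound pinned in; 16 hr, 37 °C, 5% CO2; ONE-Glo, 30 min RT; luminescence on CCD imager.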
ELG1 DNA repair: qHTS screen for small molecules that inhibit ELG1-dependent DNA repair in human embryonic kidney (HEK293T) cells expressing luciferase-tagged ELG1 | HEK293T ELG1-luciferase reporter, luminescence, 16 h; DNA damage induced by 5-fluorouridine | Potency, µM (top dose mostly 46.1 µM), for inactives: at the highest dose activity change, negative = inhibition, usual class: inhibitors | actives 2.3% (n = 330,000) | AID 504467, 2011; note: % is set by controls: 0 for no effect and ±100 for the full control effect; nearly all actives have a fitted effect of over 55% in size
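Quantitative HTS, concentration-response format. 2,000 cells/well co-treated with 5-fluorouridine and compound, 16 hr in 5% CO2 at 37 °C; ONE-Glo luminescence read after 30 min.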
Rab9 prom act: qHTS Assay for Rab9 Promoter Activators | AID 485297, 2010 | Potency, µM (highest dose often 9.22 µM), for inactives: at the highest dose activation, negative = inhibition, usual class: activators | actives 2.8% (n = 320,000) | Huh7 Rab9 promoter-luciferase reporter, luminescence, 24 h; note: % of control where 0% means no effect; nearly all actives have a fitted effect of over 60% in size
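Huh7 reporter line, Rab9 promoter upstream of luciferase. Compound exposure 24 h at 37 °C in reduced-serum medium with 10% FBS. Read-out: luminescence.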
Numbers without * were called inactive; ? = inconclusive; . = no result given; [ ] = dose if it differs, or a comment. The list is not random: actives were taken first. Their share in the collection is about 9.4%. Calls come from the whole dose curve; as a rule, active = well fitted curve in the direction sought with a large enough effect; inconclusive = small, poorly fitted or top-dose-only effect, or another doubt; inactive = no such curve, though single readings can be large; an effect the other way counts as inactive or inconclusive. Potency is the fitted concentration of half-maximal effect.

SMILES	SMN2 splice enh	NPC1 promoter act	FLuc modulator	ELG1 genotoxic	ELG1 DNA repair	Rab9 prom act
O=C(Cc1ccccc1)c1nc2ccccc2s1	4µM*	2.5µM*	11µM*	?	?	2.8µM*
O=C(COc1ccccc1-c1nc(-c2ccccc2)no1)Nc1ccc([N+](=O)[O-])cc1	.	.	3%	.	.	.
COc1ccccc1CN1CC[C@@]2(CCCN(C(=O)c3cccn3C)C2)C1	-20%	.	.	.	.	.
O=C(N/N=C/c1ccc(N2CCOCC2)cc1)c1ccccc1OCCOc1ccccc1	-15%	5%	-11%	-26%	16µM*	-5%
Cc1ccc(Nc2nc(-c3ccc(O)c(O)c3)cs2)nc1	.	-23%	3µM*	?	?	-33%
CC(C)(C)c1ccc(-c2cn(-c3ccc(Br)cc3)c3[n+]2CCCS3)cc1	-50%	-30%	-2%	-13%	4.1µM*	-40%
COc1ccc(N=Nc2nc(-c3ccccc3)c(-c3ccccc3)[nH]2)cc1	2%[1.84 µM]	0%	9.5µM*	-8%	?	-4%
Cc1ccc(N2CCN(c3ccc(NC(=O)CCC(=O)O)cc3)CC2)cc1	4%	3%	-14%	2%	1%	0%
Cc1cccc(-c2nc3c4c(-c5ccccc5)c(-c5ccccc5)oc4ncn3n2)c1	-2%	.	1%	.	.	.
CCc1ccc(Nc2nc(-c3cc4cccc(OC)c4oc3=O)c(CC)s2)cc1	.	.	-12%	.	.	.
O=C(NCCOc1ccc(Cl)cc1)c1ccc2c(c1)OCCO2	.	3.2µM*	8.5µM*	?	?	3.5µM*
Cc1cc(C)c2c(=O)cc(C(=O)Nc3sc4c(c3C(=O)NCC3CCCO3)CCCC4)oc2c1 (centres undefined)	9%	.	0%	.	.	.
CCN(CC)c1ccc2c(Cl)cc(=O)oc2c1	13%	0%	?	-3%	-28%	3%
O=C(NCc1ccco1)/C(=C/c1ccc(C(F)(F)F)cc1)c1nc2ccccc2[nH]1	25%	10%	12µM*	?	?	15%
Cc1ccc(S(=O)(=O)N2CCCc3cc(NC(=O)c4ccc(C(C)(C)C)cc4)ccc32)cc1	.	.	-1%	.	.	.
COc1ccc(OC)c(S(=O)(=O)NCCc2sc(-c3cccnc3)nc2C)c1	.	.	4%	.	.	.
COc1ccc(C(=O)Nc2ccc(NC(=O)c3cccs3)cc2)cc1Cl	2%	-3%	2%	?	?	-5%
COC(=O)CCc1sc(Nc2ccccc2)nc1-c1ccc(OC)cc1	?	15%	24µM*	?	?	25%
Nc1nc2c(c(=O)[nH]1)CN(CCCN1CCOCC1)CN2	4%[9.22 µM]	.	.	.	.	.
Cc1ccc(-n2cnc3cc(C(=O)NCc4ccc(F)cc4)ccc32)c(C)c1	.	.	-1%	.	.	.
O=C(Nc1ccc(O)c(C(=O)O)c1)c1ccc2c(c1)C(=O)N(CC1CCCO1)C2=O (centres undefined)	-10%	-5%	9.5µM*	0%	-5%	-1%
CN1CCN(Cn2cc(/C=C/C(=O)c3ccccc3)c3ccccc32)CC1	27%	?	2.4µM*	?	?	2.8µM*
O=S(=O)(c1cccc(-c2csc(-c3cccnc3)n2)c1)N1CCOCC1	.	-1%	-2%	-1%	2%	?
COC(=O)c1c(NC(=O)c2ccc(C)o2)sc2c1CCCCC2	14µM*	3.5µM*	12µM*	10µM*	?	3.5µM*
O=C(OCc1c(-c2ccccc2)ncc2ccccc12)N1CCOCC1	.	-2%	2.7µM*	5%	?	-4%
SMILES	SMN2 splice enh	NPC1 promoter act	FLuc modulator	ELG1 genotoxic	ELG1 DNA repair	Rab9 prom act
Cc1c(C(=O)Nc2cccc(C(F)(F)F)c2)oc2ccc(S(=O)(=O)N3CCOCC3)cc12	-27%	-12%	1%	-11%	?	-15%
NC(=O)c1ccccc1NC(=O)/C=C/C(=O)O	-27%	-2%	6%	2%	9%	1%
CC(NC(=O)CCc1nnc(-c2ccc(-c3ccccc3)cc2)o1)c1nc2ccccc2[nH]1 (centres undefined)	.	27%	11µM*	-8%	?	10%
COc1ccc(Cl)cc1NC(=O)C(C)N(C)Cc1ccc(C(F)(F)F)cc1 (centres undefined)	.	-6%	-1%	13%	-23%	-5%
COC(=O)c1ccccc1S(=O)(=O)N1CCc2nc(COc3ccccc3)c3c(c2C1)CO[C@@H](C)C3	-7%[9.22 µM]	.	.	.	.	.
N=c1c(C(=O)NC2CCCCC2)cc2c(=O)n3ccccc3nc2n1Cc1ccc(F)cc1	.	-4%	8%	-9%	8.2µM*	-5%
Clc1ccccc1CSc1nnc(-c2ccncc2)o1	10µM*	?	17µM*	9%	?	?
CN(C)c1ccc(CNC(=O)c2sc3ncccc3c2-n2cccc2)cc1	.	.	1%	.	.	.
CCC(=O)Nc1cccc(C(=O)/C=C/c2ccccc2)c1	-88%	-2%	11µM*	?	?	6%
COc1ccc(CCNC(=O)c2nc(SCc3ccc(F)cc3)ncc2Cl)cc1OC	-39%	.	?	.	.	.
COc1ccc(CNC(=O)C2CC(c3ccc(OC)cc3)=NO2)cc1 (centres undefined)	1%	-1%	2%	-1%	1%	19%
COCCCN(C(C)=O)c1nc(-c2ccccc2)cs1	.	29%	?	13µM*	?	?
O=C(NNc1c([N+](=O)[O-])cc(C(F)(F)F)cc1[N+](=O)[O-])c1ccco1	.	-2%	?	-21%	18µM*	-1%
Cc1ccc(CN2C(=O)c3ccccc3S(=O)(=O)c3ccc(C(=O)OCC4CCCO4)cc32)cc1 (centres undefined)	.	.	-1%	.	.	.
CCc1ccc2c(CN3CCN(S(=O)(=O)c4cccs4)CC3)cc(=O)oc2c1	-39%	1%	3%	-5%	?	0%
CCSc1nnc(NC(=O)c2ccccn2)s1	4µM*	0.89µM*	8.5µM*	16µM*	?	?
Cc1cc(C)n(-c2ccc(C(=O)Nc3nc4ccccc4s3)cc2)n1	17%	2.5µM*	2.7µM*	?	?	?
COc1cccc(Nc2ncnc3nc[nH]c23)c1	13µM*	?	19µM*	13%	26%	?
N#Cc1cc(NC(=O)c2ccc(F)cc2)c(=O)n2c1[nH]c1ccccc12	-56%	-10%	?	-15%	6.5µM*	-11%
O=C(O)c1ccc[nH]c1=S	.	-1%	-2%	0%	-2%	-4%
N/C(=N/OC(=O)c1ccccc1Cl)c1nonc1N	5%	20%	8.5µM*	?	0%	?
CCCCCCc1cc2cc(-c3nnc(-c4cccc(Cl)c4)o3)c(=O)oc2cc1O	-7%	.	-14%	.	.	.
Cc1ccc(C)c2nc3sc(C(=O)O)cc3cc12	-18%	-6%	24µM*	3%	14%	-1%
NC(=O)c1ccccc1NC(=O)c1ccccc1Cl	.	2%	-17%	5%	15%	2%
